Reference: PubChem BioAssay
Calls of active or inactive are those of the source.

Assays:
[1] = binders of probe aFSTL3 on microarray, primary screen, stem cell growth factor project, biochemical, small-molecule microarray, fluorescence 635/667 (AID 1064); conditions: higher = more signal;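 further: measures binding of the biotinylated anti-FSTL3 antibody to printed compounds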
[2] = binders from COS7 lysate, DM2A8 probe, primary screen, torsin A project, cell lysate, small-molecule microarray, fluorescence 635/667 (AID 1065); conditions: higher = more signal, COS7 lysate expressing mutant human TOR1A
[3] = binders of probe aFGF2 on microarray, primary screen, stem cell growth factor project, biochemical, small-molecule microarray, fluorescence 635/667 (AID 1067); conditions: higher = more signal;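 further: measures binding of biotinylated aFGF2 protein to printed compounds on slides; z-score merges feature fluorescence and signal-to-noise across triplicate slides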
[4] = binders of probe aFGF10 on microarray, primary screen, stem cell growth factor project, biochemical, small-molecule microarray, fluorescence 635/667 (AID 1071); conditions: higher = more signal;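 further: score merges 667 nm spot intensity and signal to noise from triplicate slides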
[5] = target: Neurogenic locus notch homolog protein 2 (Homo sapiens) (UniProt Q04721); assay: Notch2 binders on small-molecule microarrays, primary screen, biochemical, small-molecule microarray, 635 nm fluorescence, stem cell growth factors (AID 1073); conditions: Notch2 binding, higher = more signal
[6] = target: Pro-neuregulin-1, membrane-bound isoform (Homo sapiens) (UniProt Q02297); assay: NRG1 binders on small-molecule microarrays, primary screen, psychiatric disease protein project, biochemical, small-molecule microarray, fluorescence 635/667 (AID 1075); conditions: NRG1 binding, 635 nm fluorescence, higher = more signal;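 further: score combines 667 nm spot fluorescence with signal to noise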
[7] = tested on: Neuregulin-1 EGF-like domain; assay: binders of neuregulin-1 EGF-like domain, primary screen, biochemical, small-molecule microarray, 635 nm fluorescence (AID 1081); conditions: small-molecule microarray binding, higher = more signal;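 further: binding of the protein to compounds printed on small-molecule microarray slides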
[8] = FRG1 promoter luciferase signal modulators, primary screen, FRG1 inhibition for FSHD, cell-based, C2C12 myotubes, firefly/Renilla luciferase, luminescence (AID 1084); conditions: higher = more signal, called active from +8 up or from −8 down
[9] = binders of probe aFST on microarray, primary screen, stem cell growth factor project, biochemical, small-molecule microarray, fluorescence 635/667 (AID 1086); conditions: higher = more signal;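 further: score merges 667 nm fluorescence with signal-to-noise of each printed compound spot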
[10] = binders of probe aHhip on microarray, primary screen, stem cell growth factor project, biochemical, small-molecule microarray, fluorescence 635/667 (AID 1087); conditions: higher = more signal;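 further: score merges spot fluorescence at 667nm with spot signal to noise ratio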
[11] = tested on: PRMT1 (protein arginine N-methyltransferase 1); assay: PRMT1 binders on small-molecule microarrays, primary screen, biochemical, small-molecule microarray, 635 nm fluorescence (AID 1088); conditions: small-molecule microarray binding, higher = more signal;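 further: binding of Prmt1 protein to compounds spotted on small-molecule microarray slides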
[12] = yeast growth modulation, basal conditions, primary screen, YJM789 clinical isolate, OD600, 24 h (AID 1089);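 further: growth of clinical yeast isolate S. cerevisiae YJM 789 seeded 1000 cells per well; test concentration not given here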; conditions: S. cerevisiae YJM789 growth, higher = more signal, called active from +8 up or from −8 down
[13] = fission yeast growth modulation, primary screen, strain 972, OD600, 24 h, no modulator (AID 1090);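 further: basal condition with compound alone and no growth modifier present; test concentration not given here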; conditions: S. pombe 972 growth, higher = more signal, called active from +8 up or from −8 down
[14] = S. cerevisiae growth modulation with rapamycin, primary screen, strain BY4716, OD600, 96 h (AID 1091); conditions: higher = more signal, called active from +8 up or from −8 down; further: test concentration not given here
[15] = target: Torsin-1A-interacting protein 2 (Homo sapiens) (UniProt Q8NFQ8); assay: LULL1 binders on small-molecule microarray, primary screen, cell lysate, human LULL1 lysate, 635/667 nm fluorescence (AID 1092); conditions: hLULL1 lysate binding, 635 nm fluorescence, higher = more signal;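 further: probe is lysate of COS7 cells overexpressing human LULL1; score merges per-feature 667 nm fluorescence with signal-to-noise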
[16] = E. coli growth modulation, two-sided OD650, primary screen, E. coli filamentation project, strain DRC41, 24 h (AID 1093); conditions: OD650, 24 h, higher = more signal, called active from +8 up or from −8 down;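 further: MC1000 strain lacking acrAB efflux and sulA so SOS filamentation is blocked; test concentration not given here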
[17] = small-molecule microarray binders of probe aLefty2, primary screen, biochemical, biotinylated probe, 635/667 nm fluorescence (AID 1094); conditions: higher = more signal;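 further: score merges spot fluorescence near 667 nm with spot signal-to-noise ratio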
[18] = tested on: Noggin (protein binding on small-molecule microarray); assay: Noggin binders on small-molecule microarray, primary screen, biochemical, 635/667 nm fluorescence (AID 1095); conditions: 635 nm fluorescence, higher = more signal;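 further: score merges 667 nm feature fluorescence with signal to noise over triplicate slides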
[19] = target: Neurogenic locus notch homolog protein 3 (Homo sapiens) (UniProt Q9UM47); assay: NOTCH3 binders on small-molecule microarray, primary screen, biochemical, 635/667 nm fluorescence (AID 1096); conditions: NOTCH3 binding, 635 nm fluorescence, higher = more signal
[20] = small-molecule microarray binders of probe aEGFR, primary screen, biochemical, biotinylated probe, 635/667 nm fluorescence (AID 1097); conditions: higher = more signal;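 further: probe is a biotinylated anti-EGFR antibody binding compounds printed on slides; score combines fluorescence near 667 nm and signal to noise of each spot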

Neurogenic locus notch homolog protein 3 (Homo sapiens), sequence (Q9UM47 whole entry, looked up): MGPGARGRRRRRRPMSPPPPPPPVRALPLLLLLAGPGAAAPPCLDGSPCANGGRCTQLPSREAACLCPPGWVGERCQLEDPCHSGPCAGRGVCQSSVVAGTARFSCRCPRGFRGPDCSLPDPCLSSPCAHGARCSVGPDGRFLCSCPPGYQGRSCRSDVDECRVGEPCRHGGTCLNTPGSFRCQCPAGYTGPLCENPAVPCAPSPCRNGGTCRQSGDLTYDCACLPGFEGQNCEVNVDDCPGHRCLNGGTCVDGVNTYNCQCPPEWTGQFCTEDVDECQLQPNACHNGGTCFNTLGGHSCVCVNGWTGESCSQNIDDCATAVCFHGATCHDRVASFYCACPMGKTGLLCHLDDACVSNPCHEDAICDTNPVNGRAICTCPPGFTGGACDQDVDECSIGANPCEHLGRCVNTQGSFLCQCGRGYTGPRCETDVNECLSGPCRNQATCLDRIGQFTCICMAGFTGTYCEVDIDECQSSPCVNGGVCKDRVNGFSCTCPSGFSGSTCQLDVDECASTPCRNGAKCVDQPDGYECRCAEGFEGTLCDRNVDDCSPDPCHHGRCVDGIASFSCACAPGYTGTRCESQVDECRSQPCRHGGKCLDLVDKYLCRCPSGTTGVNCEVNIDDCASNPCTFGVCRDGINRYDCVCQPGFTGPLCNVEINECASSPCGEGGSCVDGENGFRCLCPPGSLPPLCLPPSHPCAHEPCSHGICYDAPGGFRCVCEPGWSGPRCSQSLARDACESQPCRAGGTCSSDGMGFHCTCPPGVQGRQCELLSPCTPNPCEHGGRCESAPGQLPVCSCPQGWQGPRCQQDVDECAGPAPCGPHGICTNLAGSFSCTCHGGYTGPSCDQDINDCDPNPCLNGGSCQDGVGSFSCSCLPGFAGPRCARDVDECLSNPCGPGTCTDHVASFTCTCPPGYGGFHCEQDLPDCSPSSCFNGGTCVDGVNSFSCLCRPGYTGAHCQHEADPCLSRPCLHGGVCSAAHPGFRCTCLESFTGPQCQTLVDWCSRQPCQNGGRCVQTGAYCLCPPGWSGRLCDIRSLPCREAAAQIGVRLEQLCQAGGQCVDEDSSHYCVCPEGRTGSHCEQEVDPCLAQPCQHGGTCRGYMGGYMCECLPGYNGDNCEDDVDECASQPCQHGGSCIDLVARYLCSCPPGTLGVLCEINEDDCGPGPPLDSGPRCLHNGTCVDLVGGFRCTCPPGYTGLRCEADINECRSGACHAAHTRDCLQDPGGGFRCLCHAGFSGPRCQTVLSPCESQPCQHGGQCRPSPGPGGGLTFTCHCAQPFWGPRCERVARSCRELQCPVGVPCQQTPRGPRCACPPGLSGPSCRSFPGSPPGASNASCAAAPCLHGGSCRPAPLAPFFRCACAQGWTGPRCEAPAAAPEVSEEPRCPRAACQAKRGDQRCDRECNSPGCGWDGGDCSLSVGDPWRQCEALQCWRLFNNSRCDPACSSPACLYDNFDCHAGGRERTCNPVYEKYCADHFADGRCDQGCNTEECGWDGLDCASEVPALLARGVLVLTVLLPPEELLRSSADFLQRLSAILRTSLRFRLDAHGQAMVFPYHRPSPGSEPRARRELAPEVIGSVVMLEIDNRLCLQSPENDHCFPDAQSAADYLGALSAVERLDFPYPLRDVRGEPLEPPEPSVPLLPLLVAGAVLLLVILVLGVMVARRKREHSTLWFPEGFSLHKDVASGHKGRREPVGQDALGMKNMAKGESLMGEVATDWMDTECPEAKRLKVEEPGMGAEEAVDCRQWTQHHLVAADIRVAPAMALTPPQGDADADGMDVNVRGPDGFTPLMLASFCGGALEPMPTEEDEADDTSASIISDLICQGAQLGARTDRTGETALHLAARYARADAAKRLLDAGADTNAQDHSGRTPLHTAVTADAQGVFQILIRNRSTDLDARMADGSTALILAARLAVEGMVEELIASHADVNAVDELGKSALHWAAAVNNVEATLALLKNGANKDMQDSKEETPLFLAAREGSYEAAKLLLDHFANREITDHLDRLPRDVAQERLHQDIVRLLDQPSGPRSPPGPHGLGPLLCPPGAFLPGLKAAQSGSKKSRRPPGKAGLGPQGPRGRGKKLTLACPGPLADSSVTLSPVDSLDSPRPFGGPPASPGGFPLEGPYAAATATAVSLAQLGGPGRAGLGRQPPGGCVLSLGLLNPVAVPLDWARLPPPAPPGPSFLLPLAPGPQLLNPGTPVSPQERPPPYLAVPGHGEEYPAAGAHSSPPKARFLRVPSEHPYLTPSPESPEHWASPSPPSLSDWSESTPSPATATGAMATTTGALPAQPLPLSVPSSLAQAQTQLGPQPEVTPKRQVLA
Pro-neuregulin-1, membrane-bound isoform (Homo sapiens), sequence (Q02297 whole entry, looked up, the tested form may be a part, canonical isoform): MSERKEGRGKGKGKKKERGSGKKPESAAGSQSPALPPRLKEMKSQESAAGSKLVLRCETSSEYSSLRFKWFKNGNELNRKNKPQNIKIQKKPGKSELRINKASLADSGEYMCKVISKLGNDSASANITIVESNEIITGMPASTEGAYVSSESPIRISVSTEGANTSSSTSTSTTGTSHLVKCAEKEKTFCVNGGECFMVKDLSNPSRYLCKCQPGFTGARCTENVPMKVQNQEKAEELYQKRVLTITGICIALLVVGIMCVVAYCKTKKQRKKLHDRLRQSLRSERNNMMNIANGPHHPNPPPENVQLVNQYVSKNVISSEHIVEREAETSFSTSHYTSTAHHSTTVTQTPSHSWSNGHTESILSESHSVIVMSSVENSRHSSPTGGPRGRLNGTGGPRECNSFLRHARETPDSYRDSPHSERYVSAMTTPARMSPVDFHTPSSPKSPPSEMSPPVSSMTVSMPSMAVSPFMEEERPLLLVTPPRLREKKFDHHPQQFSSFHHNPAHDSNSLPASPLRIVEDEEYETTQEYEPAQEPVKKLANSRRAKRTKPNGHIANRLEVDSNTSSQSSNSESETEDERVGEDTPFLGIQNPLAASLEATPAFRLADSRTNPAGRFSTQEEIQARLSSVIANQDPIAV
Torsin-1A-interacting protein 2 (Homo sapiens), sequence (Q8NFQ8 whole entry, looked up): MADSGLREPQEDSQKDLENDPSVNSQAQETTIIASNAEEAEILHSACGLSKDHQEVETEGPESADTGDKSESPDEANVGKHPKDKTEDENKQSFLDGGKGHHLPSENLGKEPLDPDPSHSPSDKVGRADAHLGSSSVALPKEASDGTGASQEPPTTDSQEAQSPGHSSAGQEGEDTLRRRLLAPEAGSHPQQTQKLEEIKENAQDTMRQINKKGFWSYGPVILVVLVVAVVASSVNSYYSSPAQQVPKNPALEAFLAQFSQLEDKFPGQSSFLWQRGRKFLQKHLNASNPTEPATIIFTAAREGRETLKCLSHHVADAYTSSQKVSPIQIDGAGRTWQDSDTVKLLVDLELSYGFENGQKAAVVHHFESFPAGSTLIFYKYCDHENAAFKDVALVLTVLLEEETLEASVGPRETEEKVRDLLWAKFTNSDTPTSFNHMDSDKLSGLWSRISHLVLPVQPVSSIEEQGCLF

## CON=CC[C@@H]1C=C[C@H](OC(C)=O)[C@@H](COC(C)=O)O1
[1]
  composite z-score: -0.043
[2]
  composite z-score: 0.0682
[3]
  composite z-score: -0.0006
[4]
  composite z-score: 0.119
[5]
  composite z-score: 0.255
[6]
  composite z-score: -0.189
[7]
  composite z-score: -0.686
[8]
  z-score: 0.41 (inactive)
[9]
  composite z-score: 0.143
[10]
  composite z-score: 0.151
[11]
  composite z-score: 0.0622
[12]
  z-score: 0.586 (inactive)
[13]
  z-score: 0.141 (inactive)
[14]
  z-score: 0.35 (inactive)
[15]
  composite z-score: 0.172
[16]
  z-score: -0.0614 (inactive)
[17]
  composite z-score: 0.253
[18]
  composite z-score: 0.532
[19]
  composite z-score: -0.0592
[20]
  composite z-score: -0.184

## CO[C@@H]1COC(=O)CC=C[C@@H](C)[C@H](OC)COC(=O)[C@@H](C)COC(=O)CC=C[C@H]1C
[1]
  composite z-score: -0.404
[2]
  composite z-score: 0.812
[3]
  composite z-score: 0.553
[4]
  composite z-score: -0.552
[5]
  composite z-score: -1.27
[6]
  composite z-score: -0.245
[7]
  composite z-score: -0.844
[8]
  z-score: -0.182 (inactive)
[9]
  composite z-score: -0.387
[10]
  composite z-score: 0.312
[11]
  composite z-score: 0.263
[12]
  z-score: 0.659 (inactive)
[13]
  z-score: -0.155 (inactive)
[14]
  z-score: 1.2 (inactive)
[15]
  composite z-score: -0.915
[16]
  z-score: 0.421 (inactive)
[17]
  composite z-score: -0.317
[18]
  composite z-score: 0.496
[19]
  composite z-score: -0.81
[20]
  composite z-score: -0.616

## CCCNC(=O)OC[C@H]1O[C@H](c2ccccc2)C=C[C@@H]1Oc1ccc(OC)cc1
[1]
  composite z-score: -0.428
[2]
  composite z-score: 0.273
[3]
  composite z-score: 0.0299
[4]
  composite z-score: 0.594
[5]
  composite z-score: 0.344
[6]
  composite z-score: -0.327
[7]
  composite z-score: -0.0407
[8]
  z-score: -0.0983 (inactive)
[9]
  composite z-score: -0.246
[10]
  composite z-score: -0.0994
[11]
  composite z-score: -0.0125
[12]
  z-score: -0.325 (inactive)
[13]
  z-score: -0.423 (inactive)
[14]
  z-score: 0.0199 (inactive)
[15]
  composite z-score: 0.361
[16]
  z-score: 0.806 (inactive)
[17]
  composite z-score: -0.0916
[18]
  composite z-score: -0.234
[19]
  composite z-score: -0.124
[20]
  composite z-score: -0.146

## CC(C)(C)N1C(=O)[C@H]2[C@H]3[C@H](O)[C@H](O)CC(=O)[C@@H]3CC[C@H]2C1=O
[1]
  composite z-score: 1.64
[2]
  composite z-score: 0.0227
[3]
  composite z-score: -0.156
[4]
  composite z-score: 0.673
[5]
  composite z-score: 0.259
[6]
  composite z-score: -0.404
[7]
  composite z-score: 0.304
[8]
  z-score: -0.255 (inactive)
[9]
  composite z-score: 0.723
[10]
  composite z-score: -0.0645
[11]
  composite z-score: 0.33
[12]
  z-score: -0.128 (inactive)
[13]
  z-score: -0.509 (inactive)
[14]
  z-score: -0.0675 (inactive)
[15]
  composite z-score: -0.26
[16]
  z-score: -0.561 (inactive)
[17]
  composite z-score: -0.204
[18]
  composite z-score: 0.562
[19]
  composite z-score: 0.373
[20]
  composite z-score: -0.147

## COC(=O)CC=C[C@@H](C)[C@@H](C=NO[C@H](C)c1cn([C@@H]2COC[C@H]2O)nn1)NS(=O)(=O)c1ccc(C)cc1
[1]
  composite z-score: -0.279
[2]
  composite z-score: 0.612
[3]
  composite z-score: -0.0027
[4]
  composite z-score: 0.575
[5]
  composite z-score: 0.283
[6]
  composite z-score: 0.0806
[7]
  composite z-score: 0.928
[8]
  z-score: -1.24 (inactive)
[9]
  composite z-score: 0.374
[10]
  composite z-score: -0.166
[11]
  composite z-score: 0.274
[12]
  z-score: 0.412 (inactive)
[13]
  z-score: 0.144 (inactive)
[14]
  z-score: -0.173 (inactive)
[15]
  composite z-score: -0.0305
[16]
  z-score: 0.554 (inactive)
[17]
  composite z-score: 0.0428
[18]
  composite z-score: 0.492
[19]
  composite z-score: 0.223
[20]
  composite z-score: 0.0049

## C=Cc1ccc([C@H]2N[C@H](C(=O)O)CC[C@@H]2C)cc1
[1]
  composite z-score: -0.372
[2]
  composite z-score: 0.056
[3]
  composite z-score: -0.156
[4]
  composite z-score: 0.145
[5]
  composite z-score: -0.226
[6]
  composite z-score: -0.284
[7]
  composite z-score: 0.564
[8]
  z-score: 1.35 (inactive)
[9]
  composite z-score: -0.0301
[10]
  composite z-score: 0.0399
[11]
  composite z-score: -1.29
[12]
  z-score: -0.382 (inactive)
[13]
  z-score: -0.261 (inactive)
[14]
  z-score: -0.676 (inactive)
[15]
  composite z-score: -0.447
[16]
  z-score: 0.58 (inactive)
[17]
  composite z-score: 0.0772
[18]
  composite z-score: 0.0295
[19]
  composite z-score: 0.417
[20]
  composite z-score: -0.0349

## COc1ccc(COC(=O)NN=C2C[C@@H](O)[C@@H](O)[C@@H]3[C@@H]4C(=O)N(C5CCCCC5)C(=O)[C@@H]4CC[C@H]23)cc1
[1]
  composite z-score: 1.21
[2]
  composite z-score: 0.588
[3]
  composite z-score: -0.0784
[4]
  composite z-score: -0.396
[5]
  composite z-score: -0.961
[6]
  composite z-score: -0.255
[7]
  composite z-score: -0.194
[8]
  z-score: 0.248 (inactive)
[9]
  composite z-score: 0.524
[10]
  composite z-score: -0.409
[11]
  composite z-score: -0.416
[12]
  z-score: 0.494 (inactive)
[13]
  z-score: 0.586 (inactive)
[14]
  z-score: 0.818 (inactive)
[15]
  composite z-score: 0.271
[16]
  z-score: -0.277 (inactive)
[17]
  composite z-score: 0.432
[18]
  composite z-score: -0.752
[19]
  composite z-score: -1.19
[20]
  composite z-score: -0.242

## C[C@H]1Cc2c(COc3ccccc3)nc3c(c2CO1)CN(CCOc1ccccc1)CC3
[1]
  composite z-score: -0.762
[2]
  composite z-score: 0.665
[3]
  composite z-score: -0.0468
[4]
  composite z-score: 0.503
[5]
  composite z-score: 1.28
[6]
  composite z-score: 0.455
[7]
  composite z-score: 0.794
[8]
  z-score: -1.16 (inactive)
[9]
  composite z-score: 0.0632
[10]
  composite z-score: -0.174
[11]
  composite z-score: 1.56
[12]
  z-score: -0.381 (inactive)
[13]
  z-score: -2.38 (inactive)
[14]
  z-score: -1.15 (inactive)
[15]
  composite z-score: 1.76
[16]
  z-score: 1.11 (inactive)
[17]
  composite z-score: -0.0998
[18]
  composite z-score: 0.216
[19]
  composite z-score: 1.16
[20]
  composite z-score: -0.0283

## O=C(NN=C1C[C@@H](O)[C@@H](O)[C@@H]2[C@@H]3C(=O)N(Cc4ccccc4)C(=O)[C@@H]3CC[C@@H]12)OCc1ccccc1
[1]
  composite z-score: -0.404
[2]
  composite z-score: 0.408
[3]
  composite z-score: -0.0229
[4]
  composite z-score: 0.155
[5]
  composite z-score: 0.495
[6]
  composite z-score: -0.358
[7]
  composite z-score: -0.871
[8]
  z-score: -0.119 (inactive)
[9]
  composite z-score: -0.0711
[10]
  composite z-score: 0.233
[11]
  composite z-score: -0.395
[12]
  z-score: -0.227 (inactive)
[13]
  z-score: -0.148 (inactive)
[14]
  z-score: -0.413 (inactive)
[15]
  composite z-score: -0.802
[16]
  z-score: 0.258 (inactive)
[17]
  composite z-score: -0.112
[18]
  composite z-score: 0.509
[19]
  composite z-score: 0.188
[20]
  composite z-score: 0.0551

## CC(C)(C)N1C(=O)[C@H]2[C@H]3[C@H](O)[C@H](O)CC(=O)[C@H]3CC[C@H]2C1=O
[1]
  composite z-score: -0.635
[2]
  composite z-score: 1.21
[3]
  composite z-score: -0.107
[4]
  composite z-score: 0.295
[5]
  composite z-score: 0.967
[6]
  composite z-score: 0.354
[7]
  composite z-score: 0.725
[8]
  z-score: -0.0954 (inactive)
[9]
  composite z-score: 0.115
[10]
  composite z-score: -0.134
[11]
  composite z-score: 0.729
[12]
  z-score: 0.445 (inactive)
[13]
  z-score: -0.109 (inactive)
[14]
  z-score: 0.85 (inactive)
[15]
  composite z-score: 0.46
[16]
  z-score: -0.29 (inactive)
[17]
  composite z-score: -0.211
[18]
  composite z-score: 0.344
[19]
  composite z-score: 0.611
[20]
  composite z-score: -0.0333
